# Assay results as given in PubChem BioAssay (NCATS).
# Results filed as inconclusive are left out. The source made the active and inactive calls. Unless noted, calls follow the shape of the dose curve; as a rule, active = well fitted curve in the direction sought with a large enough effect; inconclusive = small, poorly fitted or top-dose-only effect, or another doubt; inactive = no such curve, though single readings can be large; an effect the other way counts as inactive or inconclusive.
# Legend:
# [1] = molecular target: Estrogen receptor (Homo sapiens) (UniProt P03372); assay: qHTS assay for small molecule antagonists of estrogen receptor alpha signaling (AID 588513; active = well fitted curve in the direction sought with a large enough effect in the signal ratio, with a control signal flat, not every such curve was filed as active; the % refers to the signal ratio; also: % is scaled to controls: 0 for no effect and ±100 for the full control effect); settings: ER-alpha-UAS-bla HEK293, beta-lactamase ratio, antagonist mode; series mostly up to 76.9 µM
# Estrogen receptor (Homo sapiens), sequence (P03372 whole entry, looked up): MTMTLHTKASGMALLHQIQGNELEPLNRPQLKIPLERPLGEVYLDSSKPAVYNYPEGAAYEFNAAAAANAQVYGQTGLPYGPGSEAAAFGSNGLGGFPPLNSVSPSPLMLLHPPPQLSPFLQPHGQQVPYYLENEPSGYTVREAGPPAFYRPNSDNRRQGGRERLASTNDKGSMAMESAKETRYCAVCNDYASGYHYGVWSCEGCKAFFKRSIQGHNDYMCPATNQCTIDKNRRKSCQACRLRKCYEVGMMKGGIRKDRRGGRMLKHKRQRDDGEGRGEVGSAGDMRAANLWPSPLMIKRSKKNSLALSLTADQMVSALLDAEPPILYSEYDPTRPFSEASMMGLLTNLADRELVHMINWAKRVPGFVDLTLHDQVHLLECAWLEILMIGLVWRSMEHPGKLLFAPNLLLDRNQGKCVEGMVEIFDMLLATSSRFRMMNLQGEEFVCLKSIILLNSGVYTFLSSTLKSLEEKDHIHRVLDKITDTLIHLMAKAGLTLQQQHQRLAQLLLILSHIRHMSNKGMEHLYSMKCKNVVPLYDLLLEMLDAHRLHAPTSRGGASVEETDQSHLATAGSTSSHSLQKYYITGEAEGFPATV
# Method in brief: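 Antagonist mode: inhibition of 0.5 nM 17-beta-estradiol-driven beta-lactamase reporter in HEK 293 ER-alpha-UAS-bla cells, 18 h at 37C, CCF4 readout after 2 h at RT. Normalised to estradiol and DMSO; titration fitted to Hill.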
# [2] = molecular target: Peroxisome proliferator-activated receptor gamma (Homo sapiens) (UniProt P37231); assay: qHTS assay for small molecule agonists of peroxisome proliferator-activated receptor gamma signaling (AID 588536; active = well fitted curve in the direction sought with a large enough effect in the signal ratio, with a control signal flat, not every such curve was filed as active; the % refers to the signal ratio;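 also: 0% = DMSO basal wells and 100% = rosiglitazone at 2 µM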); settings: HEK293 PPARg-UAS-bla, beta-lactamase ratio, 16 h, percent of rosiglitazone response, DMSO as zero; series mostly up to 76.7 µM
# Peroxisome proliferator-activated receptor gamma (Homo sapiens), sequence (P37231 whole entry, looked up): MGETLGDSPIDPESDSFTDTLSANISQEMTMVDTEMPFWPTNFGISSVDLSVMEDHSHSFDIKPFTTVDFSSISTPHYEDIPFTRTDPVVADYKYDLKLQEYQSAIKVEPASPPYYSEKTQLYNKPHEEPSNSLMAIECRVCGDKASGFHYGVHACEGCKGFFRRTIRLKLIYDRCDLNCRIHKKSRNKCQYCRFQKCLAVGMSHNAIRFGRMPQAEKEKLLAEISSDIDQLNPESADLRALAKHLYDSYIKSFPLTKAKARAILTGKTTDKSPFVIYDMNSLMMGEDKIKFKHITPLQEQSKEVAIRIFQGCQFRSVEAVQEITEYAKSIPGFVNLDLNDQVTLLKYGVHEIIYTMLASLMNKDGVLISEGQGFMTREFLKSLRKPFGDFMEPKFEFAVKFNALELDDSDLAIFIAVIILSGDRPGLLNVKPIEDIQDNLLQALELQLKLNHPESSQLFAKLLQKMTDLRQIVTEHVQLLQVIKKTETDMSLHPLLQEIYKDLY
# Method in brief: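 Using GeneBLAzer HEK293 cells, response was quantified by CCF4 fluorescence and normalized between basal DMSO (0%) and rosiglitazone 2 uM (100%); curves yielded half-maximal stimulation concentration and efficacy.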
# [3] = molecular target: Peroxisome proliferator-activated receptor gamma (Homo sapiens) (UniProt P37231); assay: qHTS assay for small molecule antagonists of peroxisome proliferator-activated receptor gamma signaling (AID 588537; active = well fitted inhibition curve with a large enough effect in the signal ratio, with a control signal flat, not every such curve was filed as active; the % refers to the signal ratio;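 also: reporter cells co-stimulated with 50 nM rosiglitazone agonist during compound treatment; % of control where 0% means no effect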); settings: HEK293 PPARg-UAS-bla, beta-lactamase ratio, antagonist mode; series mostly up to 76.8 µM
# Method in brief: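 Read-out: CCF4 fluorescence (ex 405, em 460/530 nm) after 2 h at RT. Cells were HEK293 carrying a UAS-bla reporter and treated 16 h at 37 C with compound plus rosiglitazone (50 nM final). Normalized to rosiglitazone and DMSO.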
# [4] = molecular target: Vitamin D3 receptor (Homo sapiens) (UniProt P11473); assay: qHTS assay for small molecule agonists of vitamin D receptor signaling (AID 588543; calls by dose curve;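 also: 0% = DMSO basal and 100% = reference agonist control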); settings: HEK293T VDR-UAS-bla, beta-lactamase ratio, 16 h; series mostly up to 76.8 µM
# Vitamin D3 receptor (Homo sapiens), sequence (P11473 whole entry, looked up): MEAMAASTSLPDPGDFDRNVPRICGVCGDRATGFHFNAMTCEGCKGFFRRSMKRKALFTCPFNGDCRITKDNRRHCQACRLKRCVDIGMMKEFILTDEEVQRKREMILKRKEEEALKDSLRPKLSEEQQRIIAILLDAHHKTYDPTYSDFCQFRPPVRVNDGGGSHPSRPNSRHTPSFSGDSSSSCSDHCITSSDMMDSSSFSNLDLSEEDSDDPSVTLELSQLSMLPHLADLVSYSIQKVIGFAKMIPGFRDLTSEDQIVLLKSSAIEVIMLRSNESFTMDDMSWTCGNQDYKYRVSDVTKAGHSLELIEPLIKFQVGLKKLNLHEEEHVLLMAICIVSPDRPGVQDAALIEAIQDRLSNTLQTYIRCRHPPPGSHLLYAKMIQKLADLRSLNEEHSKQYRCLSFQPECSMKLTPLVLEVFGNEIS
# Method in brief: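 Agonist-mode beta-lactamase reporter: HEK293T VDR-UAS-bla cells in charcoal-stripped 2% FBS, compound series 16 h 37 C, CCF4 2 h RT. EC50 from Hill fit, scaled against DMSO and 50 nM calcitriol control.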
# [5] = qHTS assay for small molecule agonists of retinoid X receptor alpha signaling (AID 588544; calls by dose curve;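 as to activation: 0% = DMSO basal wells and 100% = reference agonist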); settings: HEK293T RXRa-UAS-bla, beta-lactamase reporter, 18 h; 530 nm emission
# [6] = molecular target: Retinoic acid receptor RXR-alpha (Homo sapiens) (UniProt P19793); assay: as above; settings: HEK293T RXRa-UAS-bla, beta-lactamase reporter, 18 h; series mostly up to 76.7 µM
# Retinoic acid receptor RXR-alpha (Homo sapiens), sequence (P19793 whole entry, looked up): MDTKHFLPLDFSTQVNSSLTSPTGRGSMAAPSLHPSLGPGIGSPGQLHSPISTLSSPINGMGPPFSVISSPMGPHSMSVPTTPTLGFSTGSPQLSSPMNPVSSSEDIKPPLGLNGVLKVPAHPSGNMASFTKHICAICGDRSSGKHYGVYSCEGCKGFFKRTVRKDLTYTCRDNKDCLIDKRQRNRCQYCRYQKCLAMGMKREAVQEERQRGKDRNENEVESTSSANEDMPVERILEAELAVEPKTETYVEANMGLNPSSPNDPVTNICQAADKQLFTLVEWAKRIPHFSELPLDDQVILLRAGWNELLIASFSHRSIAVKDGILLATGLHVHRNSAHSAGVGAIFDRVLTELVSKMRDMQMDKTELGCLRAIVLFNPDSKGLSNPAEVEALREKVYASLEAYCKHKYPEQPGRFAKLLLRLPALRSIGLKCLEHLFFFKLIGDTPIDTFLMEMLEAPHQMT
# [7] = molecular target: Thyroid hormone receptor beta (Homo sapiens) (UniProt P10828); assay: qHTS assay for small molecule agonists of thyroid hormone receptor beta signaling (AID 588545; calls by dose curve;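 also: 0% = DMSO only and 100% = 10 nM T3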); settings: TR-UAS-bla GripTite HEK 293, beta-lactamase ratio, agonist mode, 18 h; series mostly up to 76.7 µM
# Thyroid hormone receptor beta (Homo sapiens), sequence (P10828 whole entry, looked up): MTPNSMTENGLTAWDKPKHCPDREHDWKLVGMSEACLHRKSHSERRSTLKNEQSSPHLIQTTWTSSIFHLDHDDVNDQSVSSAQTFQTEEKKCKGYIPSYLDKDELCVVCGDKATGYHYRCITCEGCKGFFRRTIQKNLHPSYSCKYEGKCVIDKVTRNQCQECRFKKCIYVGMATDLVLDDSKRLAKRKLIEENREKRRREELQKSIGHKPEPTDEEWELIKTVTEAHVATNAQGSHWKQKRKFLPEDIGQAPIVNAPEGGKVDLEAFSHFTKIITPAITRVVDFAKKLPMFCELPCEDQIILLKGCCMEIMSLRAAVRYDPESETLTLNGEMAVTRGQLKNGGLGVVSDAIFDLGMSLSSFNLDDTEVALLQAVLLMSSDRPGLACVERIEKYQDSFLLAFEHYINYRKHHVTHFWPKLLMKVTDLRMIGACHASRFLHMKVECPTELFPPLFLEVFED
# Method in brief: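 Stimulation of a TR-driven beta-lactamase reporter was quantified in GripTite HEK 293 cells. Compound series ran for 18 hrs; curves were normalized to T3 and DMSO controls and fitted to yield EC50.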
# [8] = qHTS assay for small molecule antagonists of retinoid X receptor alpha signaling (AID 588546; active = well fitted inhibition curve with a large enough effect in the signal ratio, with a control signal flat, not every such curve was filed as active; the % refers to the signal ratio;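 also: cells stimulated with 9-cis-retinoic acid as agonist; % is scaled to controls: 0 for no effect and ±100 for the full control effect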); settings: HEK293T RXRa-UAS-bla, beta-lactamase ratio, antagonist mode; measured here: W530 green channel, cytotoxicity proxy
# Method in brief: (§1)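 Beta-lactamase reporter inhibition, read as CCF4 fluorescence ratio (ex 405, em 460/530 nm) after 2 h at RT. HEK293T UAS-bla cells, 2500/well, were stimulated with 9-cis-RA at 500 or 100 nM final alongside test compound for 18 h at 37 C.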
# [9] = molecular target: Retinoic acid receptor RXR-alpha (Homo sapiens) (UniProt P19793); assay: as above; settings: HEK293T RXRa-UAS-bla, beta-lactamase ratio, antagonist mode
# Method in brief: as §1
# [10] = molecular target: Thyroid hormone receptor beta (Homo sapiens) (UniProt P10828); assay: qHTS assay for small molecule antagonists of thyroid hormone receptor beta signaling (AID 588547; active = well fitted inhibition curve with a large enough effect in the signal ratio, with a control signal flat, not every such curve was filed as active; the % refers to the signal ratio;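 also: cells stimulated with 0.4 nM T3 agonist during compound exposure; % is scaled to controls: 0 for no effect and ±100 for the full control effect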); settings: TR-UAS-bla HEK293, beta-lactamase ratio, antagonist mode, 18 h
# Method in brief: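 TR-UAS-bla GripTite HEK293 cells in 2% charcoal/dextran FBS medium; compounds 0.59 nM to 92 uM with T3 at 0.4nM final, 18 h at 37 C. Beta-lactamase read by CCF4 fluorescence (460/530 nm); Hill fits gave IC50 and efficacy.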
# [11] = qHTS assay for small molecule activators of the p53 signaling pathway (AID 651743; active = well fitted activation curve with a large enough effect in the signal ratio, not every such curve was filed as active; the % refers to the signal ratio; also: % of control where 0% means no effect); settings: HCT-116 p53RE-bla, beta-lactamase FRET ratio, 16 h; activation: stronger effect = higher value
# Method in brief: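 Reporter: beta-lactamase driven by p53 response elements, stably integrated in HCT-116 cells. Cells seeded at 4,000/well, 5 h preincubation, compound (DMSO) 16 h at 37 C; B/G FRET substrate 2 h RT; fluorescence intensity read.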
# [12] = qHTS assay for small molecule activators of the nuclear factor-kappa B (NF-kB) signaling pathway (AID 651749; active = well fitted activation curve with a large enough effect in the signal ratio; the % refers to the signal ratio; also: % of control where 0% means no effect); settings: NF-kB-bla ME-180 cells, beta-lactamase FRET ratio, 16 h; activation: stronger effect = higher value
# Method in brief: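 NF-kB-bla ME-180 cells, 2,000/well; 23 nL compound or DMSO pinned; 16 hr, 37C/5% CO2; beta-lactamase FRET read-out.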
# [13] = qHTS assay for environmental chemicals that activate the Aryl hydrocarbon Receptor (AhR) signaling pathway (AID 651777); settings: 1A2-DRE human hepatoma cells, luciferase, 24 h; activation: stronger effect = higher value; also: % of control where 0% means no effect; nearly all actives have a fitted effect of over 15% in size
# Method in brief: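 Induction of CYP1A2 transcription through AhR is detected by luciferase in 1A2-DRE hepatoma cells. Compounds or DMSO act for 24 hr at 37 C before a 30 min One-Glo step at room temperature.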
# [14] = molecular target: Peroxisome proliferator-activated receptor alpha (Homo sapiens) (UniProt Q07869); assay: qHTS assay for small molecule agonists of the peroxisome proliferator-activated receptor alpha (PPARalpha) signaling pathway (AID 651778); settings: PathHunter PPARalpha complementation, chemiluminescence, 6 h; max response: stronger effect = higher value; also: % of control where 0% means no effect
# Peroxisome proliferator-activated receptor alpha (Homo sapiens), sequence (Q07869 whole entry, looked up, the tested form may be a part): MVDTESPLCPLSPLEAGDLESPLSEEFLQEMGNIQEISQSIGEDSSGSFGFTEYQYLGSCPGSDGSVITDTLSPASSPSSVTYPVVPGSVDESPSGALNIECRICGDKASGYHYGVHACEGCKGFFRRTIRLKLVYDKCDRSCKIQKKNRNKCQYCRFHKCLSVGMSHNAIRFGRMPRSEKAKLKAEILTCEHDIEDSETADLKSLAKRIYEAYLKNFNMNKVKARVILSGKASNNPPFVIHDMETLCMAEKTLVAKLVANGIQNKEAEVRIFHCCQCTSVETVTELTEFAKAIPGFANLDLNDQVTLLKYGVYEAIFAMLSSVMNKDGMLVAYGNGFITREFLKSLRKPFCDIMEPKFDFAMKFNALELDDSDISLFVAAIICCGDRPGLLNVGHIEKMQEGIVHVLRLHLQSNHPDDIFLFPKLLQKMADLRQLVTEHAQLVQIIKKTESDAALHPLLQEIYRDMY
# Method in brief: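 Enzyme-fragment complementation assay in which ligand-bound PPARalpha translocates and forms an active enzyme that generates chemiluminescence. Cells were plated overnight, exposed to compound for 6 hr at 37 C, and then given detection reagent for 60 min at room temperature.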
# [15] = qHTS assay for small molecule agonists of the antioxidant response element (ARE) signaling pathway measured by Nrf2-dependant transcriptional activity - cell viability counter screen (AID 720653; active = well fitted curve in the direction sought with a large enough effect in the repeat runs; an effect the other way counts as inactive or inconclusive; also: % is scaled to controls: 0 for no effect and ±100 for the full control effect); settings: ARE-bla HepG2 viability, CellTiter-Glo ATP luminescence, 16 h; max response: stronger effect = lower value
# Method in brief: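 ARE-bla HepG2 cells treated with compounds for 16 h at 37C; this counter screen measures viability as intracellular ATP by CellTiter-Glo luminescence after 30 min at room temperature.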
# [16] = qHTS assay for cell viability of HEK293 cells (AID 743288); settings: ATP luminescence (CellTiter-Glo), 18 h; max response: stronger effect = lower value; also: % is scaled to controls: 0 for no effect and ±100 for the full control effect; nearly all actives have a fitted effect of over 50% in size
# Method in brief: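 Readout is luciferase-coupled ATP content (CellTiter-Glo luminescence, 30 min room temperature) as a measure of metabolically competent cells. Parental HEK293 cells were plated 5 h or more before compound addition, then treated 18 h at 37 C.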
# [17] = qHTS assay for cell viability of the p53RE-bla HCT-116 cell line (AID 743292); settings: p53RE-bla HCT-116 viability, ATP luminescence, 16 h; series mostly up to 95 µM; also: % is scaled to controls: 0 for no effect and ±100 for the full control effect; nearly all actives have a fitted effect of over 55% in size
# Method in brief: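 In this qHTS counter-screen, metabolically competent p53RE-bla HCT-116 cells were counted via their ATP content. Compounds were applied for 16 h at 37 C and luciferase-coupled luminescence was measured.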
# [18] = molecular target: Nuclear receptor subfamily 1 group I member 2 (Rattus norvegicus) (UniProt Q9R1A7); assay: qHTS assay for small molecule activators of the rat pregnane X receptor (rPXR) signaling pathway (AID 651751; call rule not given here; also: 0% is about no effect); settings: rPXR reporter cells, luciferase (One-Glo), 24 h
# Nuclear receptor subfamily 1 group I member 2 (Rattus norvegicus), sequence (Q9R1A7 whole entry, looked up): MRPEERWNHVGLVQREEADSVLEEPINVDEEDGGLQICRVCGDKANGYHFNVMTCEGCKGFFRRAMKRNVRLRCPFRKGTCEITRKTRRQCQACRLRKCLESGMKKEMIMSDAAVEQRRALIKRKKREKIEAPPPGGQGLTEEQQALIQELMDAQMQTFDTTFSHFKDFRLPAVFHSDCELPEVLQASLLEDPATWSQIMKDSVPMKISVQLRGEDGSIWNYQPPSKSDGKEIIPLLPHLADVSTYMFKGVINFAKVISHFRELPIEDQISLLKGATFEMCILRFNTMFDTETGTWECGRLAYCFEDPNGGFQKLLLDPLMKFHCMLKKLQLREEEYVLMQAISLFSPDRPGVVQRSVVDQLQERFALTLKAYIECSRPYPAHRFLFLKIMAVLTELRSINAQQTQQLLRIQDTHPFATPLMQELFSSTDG
# [19] = qHTS assay for small molecule activators of the human pregnane X receptor (PXR) signaling pathway (AID 720659; call rule not given here; also: 0% is about no effect); settings: DPX-2 HepG2 CYP3A4-luciferase, 24 h; series mostly up to 92.3 µM
# [20] = qHTS assay for small molecule agonists of the antioxidant response element (ARE) signaling pathway measured by Nrf2-dependant transcriptional activity (AID 720636; active = well fitted curve in the direction sought with a large enough effect in the repeat runs; an effect the other way counts as inactive or inconclusive;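 also: HepG2 cells with an ARE-driven luciferase reporter; % of control where 0% means no effect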); settings: ARE-luc HepG2, Nrf2 luciferase reporter, 16 h; series mostly up to 92.4 µM
# Method in brief: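 We exposed ARE-luc HepG2 cells, seeded in assay medium with 1% dialyzed FBS and allowed 6 hr to adhere, to test compounds overnight (16 hr, 37 C) before measuring luciferase with ONE-Glo.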
SMILES,Potency [1],outcome [2],Potency [3],outcome [4],max response [5] [%],Potency [6],Potency [7],max response [8] [%],max response [9],activity change % (negative = inhibition) [10],activation [11],activation [12],activation [13],max response [14],max response [15],max response [16],Potency [17],max response [18],outcome [19],Potency [20]
CCCCCc1ccc(N)cc1,inactive,inactive,inactive,inactive,-0.233,inactive,inactive,-8.57,-25% (inactive),0.338% (inactive),9.16% (inactive),1.37% (inactive),1.05% (inactive),-1.26% (inactive),5.18% (inactive),-6.55% (inactive),inactive,1.5% (inactive),inactive,
CCc1c(C(=O)O)c(=O)cnn1-c1ccc(Cl)cc1,,inactive,inactive,inactive,,,inactive,-1.3,7.37% (inactive),4.34% (inactive),1.9% (inactive),-0.428% (inactive),0.0279% (inactive),3.7% (inactive),-3.97% (inactive),-15.5% (inactive),inactive,-1.29% (inactive),inactive,inactive
CC1COCc2cc3c(cc21)C(C)(C)C(C)C3(C)C (stereo unspecified),,inactive,,inactive,-11.9,inactive,inactive,-17.6,0.528% (inactive),0.269% (inactive),-1.06% (inactive),1.51% (inactive),1.13% (inactive),7.58% (inactive),,-3.83% (inactive),inactive,3.75% (inactive),,inactive
Cl[Si](Cl)(Cl)c1ccccc1,,inactive,inactive,inactive,-15.8,inactive,inactive,-7.94,-5.52% (inactive),-0.0742% (inactive),-5.69% (inactive),-0.0547% (inactive),-0.059% (inactive),-2.31% (inactive),-8.94% (inactive),-13.3% (inactive),inactive,1.77% (inactive),inactive,inactive
